# Source: the supplement of paper PMC8728848
# The entries come from a sample that favours the strongest signals as a whole.
# B1: LEA (Lycopersicon esculentum) (protein)
# chain: NEVFDVPMNETIGVESINASVGGYPRCGAQGDGGNCPSGMCCSVWGWCGKTYGYCAPQNCQKQCPAPYPEGRCGWQADGKSCPNGKCCSYGGWCGTTSDYCARQNCQKQCILPSPPPPPPPPPGFPRPECGLQKNGERCTKPGECCSIWGLCGATYKYCDPQHCQKQCSAPFPPGRCGWQADGRPCPTGQCCSFSGWCGTTSAHCTYPQCVSQCNDPRFPSSLNNRIQSFML
# Assays:
# Assay in all cases: glycan array binding signal (z-score within array); higher = stronger binding
# Conditions in all cases: glycan notation: IUPAC condensed, linker removed
# [1] = molecular target: Fuc(a1-2)Gal(b1-4)GlcNAc
# Outline: (§1)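 Columns mapping to the same glycan were averaged after glycan names were converted to IUPAC-condensed notation. The data come from 3228 arrays in the Consortium for Functional Glycomics database, limited to those with an available protein sequence. Binding is reported as a within-array Z-score averaged across arrays of one protein sequence and across linkers.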
# [2] = molecular target: Fuc(a1-2)Gal6S(b1-4)Glc6S
# Outline: as §1
# [3] = molecular target: Fuc(a1-2)Gal6S(b1-4)GlcNAc
# Outline: as §1
# [4] = molecular target: Fuc(a1-2)[Gal(a1-3)]Gal(b1-4)GlcNAc
# Outline: as §1
# [5] = molecular target: Fuc(a1-2)[Gal(a1-4)]Gal(b1-4)GalNAc
# Outline: as §1
# [6] = molecular target: Fuc(a1-2)[GalNAc(a1-3)]Gal(b1-3)GlcNAc
# Outline: as §1
# [7] = molecular target: Fuc(a1-2)[GalNAc(a1-3)]Gal(b1-4)GlcNAc
# Outline: as §1
# [8] = molecular target: Fuc(a1-2)[GalNAc(a1-4)]Gal(b1-4)GlcNAc
# Outline: as §1
# [9] = molecular target: Fuc(a1-3)[Gal(b1-4)]GlcNAc(b1-4)Gal(b1-4)[Fuc(a1-3)]GlcNAc(b1-4)Gal(b1-4)[Fuc(a1-3)]GlcNAc
# Outline: as §1
# [10] = molecular target: Fuc(a1-3)[Gal3S(b1-4)]GlcNAc6S
# Outline: as §1
# [11] = molecular target: Gal(a1-4)GlcNAc
# Outline: as §1
# [12] = molecular target: Gal(b1-3)GalNAc(b1-3)Gal(a1-4)Gal(b1-4)Glc
# Outline: as §1
# [13] = molecular target: Gal(b1-3)[Neu5Ac(a2-6)]GlcNAc(a1-4)Gal(b1-4)Glc
# Outline: as §1
# [14] = molecular target: Gal(b1-4)GalNAc(b1-3)[Fuc(a1-2)]Gal(b1-4)GlcNAc
# Outline: as §1
# [15] = molecular target: Gal(b1-4)GlcNAc(b1-6)GalNAc
# Outline: as §1
# [16] = molecular target: Gal3S(b1-3)[Fuc(a1-4)]GlcNAc
# Outline: as §1
# [17] = molecular target: Gal6S(b1-4)Glc
# Outline: as §1
# [18] = molecular target: GalNAc(a1-3)GalNAc
# Outline: as §1
# [19] = molecular target: GalNAc(b1-3)Gal(a1-4)Gal(b1-4)GlcNAc
# Outline: as §1
# [20] = molecular target: GlcNAc(b1-3)Gal
# Outline: as §1
# [21] = molecular target: GlcNAc(b1-3)Gal(b1-3)GalNAc
# Outline: as §1
# [22] = molecular target: GlcNAc(b1-4)Gal(b1-4)GlcNAc
# Outline: as §1
# [23] = molecular target: GlcNAc(b1-4)GlcNAc(b1-4)GlcNAc(b1-4)GlcNAc(b1-4)GlcNAc(b1-4)GlcNAc
# Outline: as §1
# [24] = molecular target: GlcNAc(b1-6)GalNAc
# Outline: as §1
# [25] = molecular target: Kdn(a2-3)Gal(b1-3)GlcNAc
# Outline: as §1
# [26] = molecular target: Man(a1-2)Man(a1-2)Man(a1-6)[Man(a1-3)]Man
# Outline: as §1
# [27] = molecular target: Neu5Ac(a2-3)Gal(b1-3)GalNAc
# Outline: as §1
# [28] = molecular target: Neu5Ac(a2-3)Gal(b1-3)GalNAc6S
# Outline: as §1
# [29] = molecular target: Neu5Ac(a2-3)Gal(b1-4)GlcNAc(b1-3)Gal(b1-3)GlcNAc
# Outline: as §1
# [30] = molecular target: Neu5Ac(a2-3)Gal(b1-4)GlcNAc(b1-3)Gal(b1-4)[Fuc(a1-3)]GlcNAc
# Outline: as §1
# [31] = molecular target: Neu5Ac(a2-3)[GalNAc(b1-4)]Gal(b1-4)Glc
# Outline: as §1
# [32] = molecular target: Neu5Ac(a2-6)Gal(b1-4)GlcNAc(b1-2)Man(a1-3)[Neu5Ac(a2-6)Gal(b1-4)GlcNAc(b1-2)Man(a1-6)]Man(b1-4)GlcNAc(b1-4)GlcNAc
# Outline: as §1
# [33] = molecular target: Neu5Gc(a2-3)Gal(b1-4)[Fuc(a1-4)]GlcNAc
# Outline: as §1
binder,measurement,setting,value
B1,glycan array binding signal (z-score),[1],1.11
same,glycan array binding signal (z-score),[2],-0.512
same,glycan array binding signal (z-score),[3],-0.55
same,glycan array binding signal (z-score),[4],2.51
same,glycan array binding signal (z-score),[5],2.53
same,glycan array binding signal (z-score),[6],-0.547
same,glycan array binding signal (z-score),[7],2.5
same,glycan array binding signal (z-score),[8],2.62
same,glycan array binding signal (z-score),[9],-0.541
same,glycan array binding signal (z-score),[10],0.546
same,glycan array binding signal (z-score),[11],-0.545
same,glycan array binding signal (z-score),[12],-0.547
same,glycan array binding signal (z-score),[13],-0.546
same,glycan array binding signal (z-score),[14],2.17
same,glycan array binding signal (z-score),[15],0.621
same,glycan array binding signal (z-score),[16],-0.518
same,glycan array binding signal (z-score),[17],-0.518
same,glycan array binding signal (z-score),[18],-0.553
same,glycan array binding signal (z-score),[19],2.55
same,glycan array binding signal (z-score),[20],-0.567
same,glycan array binding signal (z-score),[21],-0.526
same,glycan array binding signal (z-score),[22],1.96
same,glycan array binding signal (z-score),[23],2.26
same,glycan array binding signal (z-score),[24],-0.545
same,glycan array binding signal (z-score),[25],-0.443
same,glycan array binding signal (z-score),[26],-0.296
same,glycan array binding signal (z-score),[27],-0.56
same,glycan array binding signal (z-score),[28],-0.466
same,glycan array binding signal (z-score),[29],-0.129
same,glycan array binding signal (z-score),[30],-0.542
same,glycan array binding signal (z-score),[31],-0.536
same,glycan array binding signal (z-score),[32],-0.502
same,glycan array binding signal (z-score),[33],-0.041
